Bioassay records from PubChem.
Shiga inhibitor: Shiga toxin inhibition; Vero cells, Shiga toxin protein synthesis inhibition reporter; AID 2315; 9.2% of 290,000 active; inhibition, % at 38.7 µM; in the data active = inhibition mostly above about 28%, no sharp cut-off; inactive = mostly below about 43%; note: 0% is about no effect
CHX counter: counter-screen for Shiga toxin inhibitors: cycloheximide protein synthesis inhibition; max response, %; AID 2314; cell reporter, cycloheximide protein synthesis inhibition counterscreen; 12% of 300,000 active; in the data active = max response mostly above about 13%, no sharp cut-off; inactive = mostly below about 14%; note: read at 38.3 µM for the half of the compounds with a filed dose; 0% is about no effect
NS1 inh: influenza NS1 inhibition. Potency, µM (series often up to 46.1 µM), inactives show top-dose activity, positive = more growth. 0.4% of 270,000 active; note: potency is the fitted concentration of half-maximal effect; actives are rising curves; nearly all actives have a fitted effect of over 50% in size
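Growth recovery, yeast-based: influenza A NS1 expressed in S. cerevisiae causes slow growth, and suppressors are detected by OD600. The parent strain without NS1 is used as positive control.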
LmPK inh: blocks Leishmania mexicana pyruvate kinase activity | AID 1721 | Q27686 | Potency, µM (doses to about 57.5 µM), for the others: at the top dose activity change, negative = inhibition, usual class: inhibitors | 0.37% of 290,000 active | purified LmPK, Kinase-Glo ATP luminescence, 1 h; active = well fitted curve in the direction sought with a large enough effect; inconclusive = small, poorly fitted or top-dose-only effect, or another doubt; inactive = no such curve, though single readings can be large; an effect the other way counts as inactive or inconclusive; note: potency is the fitted concentration of half-maximal effect; % is set by controls: 0 for no effect and ±100 for the full control effect
Target sequence (Q27686 whole entry, looked up): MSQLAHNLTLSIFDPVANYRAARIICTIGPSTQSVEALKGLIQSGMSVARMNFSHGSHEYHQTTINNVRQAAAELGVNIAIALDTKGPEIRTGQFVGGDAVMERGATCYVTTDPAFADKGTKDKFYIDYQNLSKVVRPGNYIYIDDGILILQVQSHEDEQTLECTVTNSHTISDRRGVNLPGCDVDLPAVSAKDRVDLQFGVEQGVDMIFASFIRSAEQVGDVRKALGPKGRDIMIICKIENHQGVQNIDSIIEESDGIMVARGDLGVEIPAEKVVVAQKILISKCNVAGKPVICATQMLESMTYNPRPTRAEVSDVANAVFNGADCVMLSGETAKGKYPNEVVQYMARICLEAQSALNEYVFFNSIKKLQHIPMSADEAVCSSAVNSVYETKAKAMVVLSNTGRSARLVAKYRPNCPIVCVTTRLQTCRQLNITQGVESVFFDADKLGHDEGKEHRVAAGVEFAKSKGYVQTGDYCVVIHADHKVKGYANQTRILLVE
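Pyruvate kinase activity monitored as ATP production (luciferase luminescence). Conditions: 0.1 nM enzyme, 0.5 mM PEP, 0.1 mM ADP, 1 h, RT; normalized against uninhibited and no-enzyme wells.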
SARS PLpro yeast: blocks SARS-CoV papain-like protease in a yeast assay; S. cerevisiae expressing SARS-CoV PLpro, growth rescue; Potency, µM (doses to about 32.9 µM), for inactives: top-dose activity, positive = growth rescue, hits mostly activators; 0.19% of 330,000 active; AID 485353; note: potency is the fitted concentration of half-maximal effect; 0% is about no effect; nearly all actives have a fitted effect of over 55% in size
TbPYK inhibitor: inhibitors of Trypanosoma brucei pyruvate kinase; TbPYK enzyme, Kinase-Glo Plus ATP luminescence, 45 min; AID 624173; 0.12% of 410,000 active; Potency, µM (highest dose often 76.8 µM), for inactives: at the top dose activity, negative = inhibition, actives largely listed as inhibitors; Q57TT1; active = well fitted curve in the direction sought with a large enough effect; inconclusive = small, poorly fitted or top-dose-only effect, or another doubt; inactive = no such curve, though single readings can be large; an effect the other way counts as inactive or inconclusive; note: potency is the fitted concentration of half-maximal effect; % is set by controls: 0 for no effect and ±100 for the full control effect; nearly all actives have a fitted effect of over 50% in size
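Activity of T. brucei pyruvate kinase was followed by Kinase-Glo Plus luminescence after the enzyme reacted 45 min at room temperature with 130 uM ADP (final) and substrate. Test compounds were added before ADP at multiple concentrations.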
Numbers without * were called inactive; ? = inconclusive; nt = no result given; + = active, no number. Many of the other results were omitted from the sample, so hits are more common in it than they were. Unless noted, calls come from the whole dose curve.

SMILES	Shiga inhibitor	CHX counter	NS1 inh	LmPK inh	SARS PLpro yeast	TbPYK inhibitor
CCCc1nnc(-c2ccc(OC)cc2)o1	+	34*	-23%	-1%	5%	1%
NC(=O)c1nsc(C(=O)N(c2cccc(F)c2)C(C(=O)NCC2CCCO2)c2cccs2)c1N (centres undefined)	-3	4	nt	11%	2%	-3%
CC[C@H](C)[C@H](NC(=O)[C@H](CC(C)C)NC(=O)[C@@H](N)CO)C(=O)NCC(=O)N[C@@H](CCCCN)C(=O)N[C@H](C(=O)O)C(C)C	12	-4	nt	nt	nt	nt
COc1cccc(/C=N/NC(=S)Nc2cccc(S(=O)(=O)N(C)C)c2)c1	24	11	10%	6%	-1%	-14%
Cc1ccc(NC(=O)CN2CCN(C(=O)c3ccco3)CC2)cc1	-4	-4	-12%	0%	1%	-5%
COCCNc1oc(-c2ccc(Cl)cc2)nc1C#N	70*	38*	-7%	0%	4%	-7%
CC(=O)c1ccc(NC(=O)c2cccc(NC(=O)c3ccccc3)c2)cc1	nt	23*	17%	-2%	0%	-10%
Cc1ccc(C(=O)Nc2ccc(OCc3ccccc3)cc2)s1	97	18*	6%	-8%	2%	3%
CC(C)c1ccc(CCNC(=O)CSC(=S)N2CCCC2)cc1	nt	nt	nt	nt	-1%	1%
CCC(C)NC(=O)C1CN(S(=O)(=O)c2ccccc2)CCN1S(=O)(=O)c1ccccc1 (centres undefined)	28	25*	-15%	-4%	-3%	0%
O=C(O)C[C@@H]1C(=O)O[C@@H]2C(COC(=O)c3cc(O)c(O)c(O)c3)O[C@@H](OC(=O)c3cc(O)c(O)c(O)c3)[C@@H](OC(=O)c3cc(O)c(O)c4c3[C@H]1[C@H](O)C(=O)O4)[C@H]2OC(=O)c1cc(O)c(O)c(O)c1 (some centres undefined)	-4	-3	-6%	7%	1.4µM*	nt
COc1ccccc1/C=C/C=N/Nc1cccc(C(=O)O)c1	132*	42*	-43%	10%	-1%	5%
O=C(Nc1cccc(C(=O)N2CCCCC2)c1)c1ccccc1	nt	nt	nt	nt	nt	4%
COc1ccc2c(c1)O[C@@H](c1ccc3c(c1)OCO3)[C@H](OC(=O)Nc1cc(OC)c(OC)c(OC)c1)C2=O	36*	15*	?	1%	4%	nt
Cc1ccc(-c2nc(CC(=O)Nc3cccc(S(=O)(=O)NC4=NCCC4)c3)cs2)cc1	nt	nt	nt	nt	-4%	-2%
COc1cccc(-c2nnc(SCc3nc4ccccc4s3)n2C)c1	16	24*	1%	3%	1%	-5%
CCOC(=O)C1CCN(S(=O)(=O)c2cc(-c3onc(C)c3C)ccc2C)CC1	nt	nt	nt	nt	nt	-5%
N#CNC(=Nc1ccc(Cl)cc1)Oc1ccccc1	37	8	-7%	0%	1%	4%
Cc1ccc(C2=NN(S(C)(=O)=O)C(c3ccc4c(c3)OCO4)C2)cc1 (centres undefined)	+	76*	10%	-15%	-13%	-16%
COc1ccc(C(=O)NC(=S)NCc2ccccc2)cc1OC	1	-1	-4%	0%	2%	-2%
Cc1ccc(C(=O)O/N=C/c2ccc(N(C)C)cc2)cc1	-1	-3	4%	2%	1%	4%
COc1ccc(CCNc2oc(-c3ccc(C)cc3)nc2C#N)cc1OC	9	12	-47%	-1%	-8%	-3%
Cn1c(NN)nc2sc3c(c2c1=O)CC(C)(C)OC3	16	-3	7%	-3%	6%	3%
COc1ccc(CCNC(=O)CSC2=NS(=O)(=O)c3cc(F)ccc3N2)cc1OC	nt	nt	nt	nt	nt	0%
CN(C)c1ccc(NC(=O)/C=C/c2c(Cl)cccc2Cl)cc1	59*	41*	17%	0%	-15%	-10%
SMILES	Shiga inhibitor	CHX counter	NS1 inh	LmPK inh	SARS PLpro yeast	TbPYK inhibitor
O=C(O)c1cccc(Nc2c3ccccc3nc3ccccc23)c1	87*	107*	-131%	-7%	-18%	-2%
CCc1cccc(CC)c1NC(=O)CN(C)S(=O)(=O)c1ccc2c(c1)n(C)c(=O)c(=O)n2C	nt	nt	nt	nt	nt	-8%
CC(=O)Nc1ccc(NC(=O)CSc2nc3ccccc3nc2N2CCC(C)CC2)cc1	36	19*	10%	0%	-1%	-1%
Cc1cccc(NC(=O)c2cc(=O)c3ccccc3o2)n1	56	24*	-18%	-2%	0%	0%
Cc1cccc(C)c1OCC(=O)N[C@@H](Cc1ccccc1)[C@@H](O)C[C@H](Cc1ccccc1)NC(=O)[C@H](C(C)C)N1CCCNC1=O	nt	nt	nt	nt	nt	0%
CC(=O)c1ccc(NC(=S)N2CCCC(CO)C2)cc1 (centres undefined)	51*	38*	1%	-4%	3%	1%
CCn1c(C)nc2cc(C(=O)N/N=C/c3ccc(O)c(O)c3O)ccc21	10	11	14%	1%	-2%	?
OC[C@@H]1CN(Cc2ccc(-c3ccccc3)cc2)C[C@H](n2cnc3c(NC4CCC4)ncnc32)O1	nt	nt	nt	nt	nt	-17%
Cc1ccc(/C=N/NC(=O)c2cccs2)s1	85*	52*	-3%	-11%	-38%	-1%
NS(=O)(=O)c1ccc(CNC(=O)c2ccc(C(=O)c3ccccc3)cc2)cc1	nt	nt	nt	nt	-5%	-6%
CC(=O)NCCNC(=O)c1ccc(CSc2ccc(Cl)cc2)cc1	94*	37*	-2%	0%	1%	2%
COC(=O)C(NC=O)C(O)(Cc1ccccc1)C(F)(F)F (centres undefined)	74*	57*	-3%	-4%	6%	0%
Cn1cncc1C(=O)c1ccccc1	66	12	0%	-2%	1%	-1%
Nc1nc(Nc2cccc(F)c2)nc(NCCO)c1[N+](=O)[O-]	-2	7	4%	8%	-1%	-2%
Cc1c(C(=O)Nc2cccnc2)oc2ccc(Br)cc12	75*	34*	-32%	-7%	-11%	2%
COC(=O)Cc1c(C)c2ccc(OCc3nn[nH]n3)c(C)c2oc1=O	27	3	6%	6%	2%	2%
CCNc1nnc(-c2ccc(C)cc2)o1	107*	42*	-6%	-2%	-2%	-6%
CCc1cccc(C)c1NC(=O)C(NS(=O)(=O)c1ccc2c(c1)CCC(=O)N2)c1ccccc1 (centres undefined)	nt	nt	nt	nt	nt	1%
O=C(CSc1ccc(-c2nc3ccccc3[nH]2)cn1)Nc1ccc2c(c1)OCCO2	16	18*	2%	-2%	2%	6%
Cc1ccc(C(=O)Nc2cccc(C(=O)N3CCOCC3)c2)cc1Cl	36	16*	15%	7%	3%	4%
Cc1ccc(CC2C(=O)N(c3cc(Cl)ccn3)C(=O)C2C)cc1 (centres undefined)	43*	23*	4%	-2%	-1%	-1%
CSc1nc2ccc(NC(=O)C3CC(=O)N(Cc4ccccc4)C3)cc2s1 (centres undefined)	-12	20	0%	2%	-7%	-1%
O=C(Nc1sc2c(c1C(=O)O)CCCCC2)c1ccccc1	104*	42*	-47%	-22%	-5%	4%
CSc1ccccc1NC(=O)C1CC(c2ccccc2O)=NO1 (centres undefined)	93*	41*	-11%	-9%	1%	2%
Cn1nnc(NC(=S)NC(=O)/C=C/c2ccco2)n1	-4	2	7%	13%	6%	-22%
Fc1ccc(Nc2nc(NCc3ccco3)c3ccccc3n2)cc1	67*	30*	-51%	2%	-3%	1%
CCOc1ccccc1CNCc1c(C(=O)O)c(C)n(Cc2ccc(Cl)cc2)c1C	nt	nt	nt	nt	nt	-15%
COc1ccc(-c2csc(C(O)c3ccc(F)c(F)c3)n2)cc1 (centres undefined)	nt	nt	nt	nt	nt	-3%
Cc1ccc(C(=O)NN=C2CCCCCC2)s1	59*	47*	5%	-2%	-5%	0%
